Several values for one entry are separate records, joined by “and”; a condition that tells them apart may be missing. Identical values can stand only once. The campaign covered roughly 5,500 compounds. About 2,000 (36%) were called active. Inconclusive results (about 18%) are left out. Some of the results follow. A number with no mark means an inactive call. Rule as the data show it: active = normalized growth mostly below about 0.91 (no sharp cut-off); inconclusive = no clear call, values can overlap the other calls; inactive = mostly above about 0.92.
Experiment: chemical genetic growth profiling, strain panel (AID 1159580);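 also: tested at 20 µM; growth read once vehicle control cultures reached saturation at 30 °C; 1 = growth at the plate median or of vehicle wells; lower values mean less growth of the strain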
Settings: growth OD

With `COc1ccc2c(c1)c(CC(=O)O)c(C)n2C(=O)c1ccc(Cl)cc1` the normalized growth (S. cerevisiae deletion strains, locus YJR075W, strain HOC1, active compounds read low) was 1, the normalized growth (S. cerevisiae deletion strains, locus YKL009W, strain mrt4, active compounds read low) was 0.998 and the normalized growth (S. cerevisiae deletion strains, locus YKL068W, active compounds read low) was 0.959. The normalized growth (S. cerevisiae deletion strains, locus YKL085W, strain MDH1 (second series), active compounds read low) was 0.955, the normalized growth (S. cerevisiae deletion strains, locus YKL085W, strain MDH1, active compounds read low) was 0.955 and the normalized growth (S. cerevisiae deletion strains, locus YKL160W, strain elf1, active compounds read low) was 0.98. It also gave a normalized growth (S. cerevisiae deletion strains, locus YKL190W, strain CNB1, active compounds read low) of 1.01, a normalized growth (S. cerevisiae deletion strains, locus YKR001C, strain vps1, active compounds read low) of 0.993 and a normalized growth (S. cerevisiae deletion strains, locus YKR026C, strain gcn3, active compounds read low) of 0.983. It also gave a normalized growth (S. cerevisiae deletion strains, locus YKR091W, strain srl3, active compounds read low) of 0.984, a normalized growth (S. cerevisiae deletion strains, locus YLL001W, strain dnm1, active compounds read low) of 0.938 and a normalized growth (S. cerevisiae deletion strains, locus YLL026W, active compounds read low) of 0.988. The normalized growth (S. cerevisiae deletion strains, locus YLL041C, strain sdh2, active compounds read low) was 0.986, the normalized growth (S. cerevisiae deletion strains, locus YLR027C, strain aat2, active compounds read low) was 0.98 and the normalized growth (S. cerevisiae deletion strains, locus YLR039C, strain RIC1, active compounds read low) was 1.17. The normalized growth (S. cerevisiae deletion strains, locus YLR058C, strain SHM2, active compounds read low) was 1.02, the normalized growth (S. cerevisiae deletion strains, locus YLR102C, strain apc9, active compounds read low) was 0.975 and the normalized growth (S. cerevisiae deletion strains, locus YLR113W, strain HOG1, active compounds read low) was 0.874. The normalized growth (S. cerevisiae deletion strains, locus YLR221C, strain rsa3, active compounds read low) was 0.874 (active), the normalized growth (S. cerevisiae deletion strains, locus YLR258W, strain gsy2, active compounds read low) was 0.978 and the normalized growth (S. cerevisiae deletion strains, locus YLR262C, strain YPT6 (second series), active compounds read low) was 0.912. For the same compound, the normalized growth (S. cerevisiae deletion strains, locus YLR262C, strain YPT6, active compounds read low) was 1.03, the normalized growth (S. cerevisiae deletion strains, locus YLR268W, strain sec22, active compounds read low) was 0.993 and the normalized growth (S. cerevisiae deletion strains, locus YLR320W, strain mms22, active compounds read low) was 0.819 (active). For the same compound, the normalized growth (S. cerevisiae deletion strains, locus YLR330W, strain CHS5, active compounds read low) was 0.995, the normalized growth (S. cerevisiae deletion strains, locus YLR342W, strain FKS1 (second series), active compounds read low) was 1.01 and the normalized growth (S. cerevisiae deletion strains, locus YLR342W, strain FKS1, active compounds read low) was 0.971. It also gave a normalized growth (S. cerevisiae deletion strains, locus YLR357W, strain rsc2, active compounds read low) of 0.973, a normalized growth (S. cerevisiae deletion strains, locus YLR370C, strain arc18, active compounds read low) of 0.943 and a normalized growth (S. cerevisiae deletion strains, locus YLR371W, strain rom2, active compounds read low) of 0.987. It also gave a normalized growth (S. cerevisiae deletion strains, locus YLR384C, strain iki3, active compounds read low) of 0.986, a normalized growth (S. cerevisiae deletion strains, locus YLR418C, strain cdc73, active compounds read low) of 0.966 and a normalized growth (S. cerevisiae deletion strains, locus YML016C, strain PPZ1, active compounds read low) of 1.01. The normalized growth (S. cerevisiae deletion strains, locus YML032C, strain rad52, active compounds read low) was 0.999, the normalized growth (S. cerevisiae deletion strains, locus YML120C, strain ndi1, active compounds read low) was 0.874 (active) and the normalized growth (S. cerevisiae deletion strains, locus YML124C, strain tub3, active compounds read low) was 0.981. The normalized growth (S. cerevisiae deletion strains, locus YMR058W, strain fet3, active compounds read low) was 0.975, the normalized growth (S. cerevisiae deletion strains, locus YMR078C, strain ctf18, active compounds read low) was 0.973 and the normalized growth (S. cerevisiae deletion strains, locus YMR125W, strain sto1, active compounds read low) was 0.975. The normalized growth (S. cerevisiae deletion strains, locus YMR129W, active compounds read low) was 0.987, the normalized growth (S. cerevisiae deletion strains, locus YMR205C, strain PFK2, active compounds read low) was 0.982 and the normalized growth (S. cerevisiae deletion strains, locus YMR223W, strain ubp8, active compounds read low) was 0.976. For the same compound, the normalized growth (S. cerevisiae deletion strains, locus YMR231W, strain pep5, active compounds read low) was 0.988, the normalized growth (S. cerevisiae deletion strains, locus YMR263W, strain SAP30, active compounds read low) was 1 and 1.01 and the normalized growth (S. cerevisiae deletion strains, locus YMR307W, strain GAS1, active compounds read low) was 1.02 and 1. The normalized growth (S. cerevisiae deletion strains, locus YNL067W, strain RPL9B, active compounds read low) was 1, the normalized growth (S. cerevisiae deletion strains, locus YNL071W, strain lat1, active compounds read low) was 0.986 and the normalized growth (S. cerevisiae deletion strains, locus YNL175C, strain NOP13, active compounds read low) was 1. It also gave a normalized growth (S. cerevisiae deletion strains, locus YNL183C, strain NPR1, active compounds read low) of 0.931, a normalized growth (S. cerevisiae deletion strains, locus YNL197C, strain WHI3, active compounds read low) of 1 and a normalized growth (S. cerevisiae deletion strains, locus YNL209W, strain ssb2, active compounds read low) of 0.953. For the same compound, the normalized growth (S. cerevisiae deletion strains, locus YNL224C, strain SQS1, active compounds read low) was 0.994, the normalized growth (S. cerevisiae deletion strains, locus YNL233W, strain BNI4, active compounds read low) was 1.01 and the normalized growth (S. cerevisiae deletion strains, locus YNL248C, strain rpa49, active compounds read low) was 0.958. It also gave a normalized growth (S. cerevisiae deletion strains, locus YNL250W, strain rad50, active compounds read low) of 0.947, a normalized growth (S. cerevisiae deletion strains, locus YNL271C, strain bni1, active compounds read low) of 0.955 and a normalized growth (S. cerevisiae deletion strains, locus YNL298W, strain CLA4, active compounds read low) of 0.944. The normalized growth (S. cerevisiae deletion strains, locus YNL307C, strain MCK1, active compounds read low) was 0.986, the normalized growth (S. cerevisiae deletion strains, locus YNL322C, strain KRE1 (second series), active compounds read low) was 0.64 (active) and the normalized growth (S. cerevisiae deletion strains, locus YNL322C, strain KRE1, active compounds read low) was 1. The normalized growth (S. cerevisiae deletion strains, locus YNR049C, strain mso1, active compounds read low) was 0.984, the normalized growth (S. cerevisiae deletion strains, locus YNR052C, strain pop2, active compounds read low) was 0.99 and the normalized growth (S. cerevisiae deletion strains, locus YOL012C, strain htz1) was 2.03. For the same compound, the normalized growth (S. cerevisiae deletion strains, locus YOL147C, strain pex11, active compounds read low) was 0.981, the normalized growth (S. cerevisiae deletion strains, locus YOR001W, strain rrp6, active compounds read low) was 0.926 and the normalized growth (S. cerevisiae deletion strains, locus YOR061W, strain CKA2, active compounds read low) was 1.01. It also gave a normalized growth (S. cerevisiae deletion strains, locus YOR069W, strain VPS5, active compounds read low) of 0.996, a normalized growth (S. cerevisiae deletion strains, locus YOR070C, strain gyp1, active compounds read low) of 0.977 and a normalized growth (S. cerevisiae deletion strains, locus YOR080W, strain dia2, active compounds read low) of 0.989. The normalized growth (S. cerevisiae deletion strains, locus YOR083W, strain WHI5 (second series), active compounds read low) was 1.01, the normalized growth (S. cerevisiae deletion strains, locus YOR083W, strain WHI5, active compounds read low) was 0.942 and the normalized growth (S. cerevisiae deletion strains, locus YOR106W, strain vam3, active compounds read low) was 0.929. It also gave a normalized growth (S. cerevisiae deletion strains, locus YOR136W, strain idh2, active compounds read low) of 1, a normalized growth (S. cerevisiae deletion strains, locus YOR144C, strain elg1, active compounds read low) of 0.992 and a normalized growth (S. cerevisiae deletion strains, locus YOR184W, strain ser1, active compounds read low) of 0.988. The normalized growth (S. cerevisiae deletion strains, locus YOR231W, strain MKK1, active compounds read low) was 0.953, the normalized growth (S. cerevisiae deletion strains, locus YOR265W, strain rbl2, active compounds read low) was 0.96 and the normalized growth (S. cerevisiae deletion strains, locus YOR270C, strain vph1, active compounds read low) was 0.957. For the same compound, the normalized growth (S. cerevisiae deletion strains, locus YOR290C, strain snf2, active compounds read low) was 0.895, the normalized growth (S. cerevisiae deletion strains, locus YOR316C, strain cot1, active compounds read low) was 0.985 and the normalized growth (S. cerevisiae deletion strains, locus YPL051W, strain arl3, active compounds read low) was 0.969. The normalized growth (S. cerevisiae deletion strains, locus YPL078C, strain atp4, active compounds read low) was 0.975, the normalized growth (S. cerevisiae deletion strains, locus YPL106C, strain sse1, active compounds read low) was 1.02 and the normalized growth (S. cerevisiae deletion strains, locus YPL240C, strain hsp82, active compounds read low) was 0.978. It also gave a normalized growth (S. cerevisiae deletion strains, locus YPL241C, strain CIN2, active compounds read low) of 0.996, a normalized growth (S. cerevisiae deletion strains, locus YPL256C, strain CLN2, active compounds read low) of 0.871 and a normalized growth (S. cerevisiae deletion strains, locus YPR119W, strain clb2, active compounds read low) of 0.98. The normalized growth (S. cerevisiae deletion strains, locus YPR141C, strain kar3, active compounds read low) was 0.96, the normalized growth (S. cerevisiae deletion strains, locus YPR163C, strain tif3, active compounds read low) was 0.981 and the normalized growth (S. cerevisiae deletion strains, locus YPR167C, strain met16, active compounds read low) was 0.977. It also gave a normalized growth (S. cerevisiae deletion strains, strain wtn01, active compounds read low) of 0.985 and a normalized growth (S. cerevisiae strains, strain wild type, active compounds read low) of 1.
